Measured values published in PubChem BioAssay (EPA / NIEHS).
Results filed as inconclusive are left out. Calls of active or inactive are those of the source. How the source made its calls, unless noted: active means hit-call score of the fitted dose curve at least 0.9, where 1 is the maximum; inconclusive means response in the unintended direction; inactive means score below 0.9.

Columns and labels:
[1] = read-out: TIMP1, TIMP1 (gene 7076); test: LTEA_HepaRG_TIMP1: Life Technologies and Expression Analysis (LTEA) Assay for TIMP1 using HepaRG (AID 2283534; active means hit-call score of the fitted dose curve at least 0.9, where 1 is the maximum; inactive means score below 0.9;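 further: TaqMan qRT-PCR signal normalized to ACTB GAPDH and POLR2A housekeeping genes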); settings: mRNA level, 48 h; actives raise or lower the signal
Summary of the method: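 HepaRG, 48 h exposure, 8-pt half-log series from 100 uM in 0.5% DMSO, duplicates; TIMP1 transcript by Fluidigm qRT-PCR, housekeeping-normalized; bidirectional curve fit vs DMSO baseline.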

[2] = read-out: Tumor necrosis factor receptor 1 (TNFRSF1A), TNFRSF1A (gene 7132); test: LTEA_HepaRG_TNFRSF1A: Life Technologies and Expression Analysis (LTEA) Assay for Tumor necrosis factor receptor 1 (TNFRSF1A) using HepaRG (AID 2283535; active means hit-call score of the fitted dose curve at least 0.9, where 1 is the maximum; inactive means score below 0.9); settings: mRNA level, 48 h; actives raise or lower the signal
Summary of the method: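 HepaRG, 48 h plating then 48 h chemical exposure, serum-free induction media; 8-pt CRC from 100 uM, half-log, 0.5% DMSO vehicle, duplicates. Readout: TaqMan qRT-PCR (Fluidigm), housekeeping-gene normalized; bidirectional fit vs DMSO.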

[3] = read-out: Thyroid Hormone Responsive (THRSP), THRSP (gene 7069); test: LTEA_HepaRG_THRSP: Life Technologies and Expression Analysis (LTEA) Assay for Thyroid Hormone Responsive (THRSP) using HepaRG (AID 2283536; active means hit-call score of the fitted dose curve at least 0.9, where 1 is the maximum; inactive means score below 0.9); settings: mRNA level, 48 h; actives raise or lower the signal
Summary of the method: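 Cell model: human HepaRG, approx. 100,000 cells/well, 0.5% DMSO vehicle. Exposure lasts 48 h; phenobarbital 1 mM serves as induction positive control. Gene expression is measured by qRT-PCR against three endogenous control genes.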

[4] = read-out: Cellular tumor antigen p53 (Homo sapiens) (UniProt P04637); test: LTEA_HepaRG_TP53: Life Technologies and Expression Analysis (LTEA) Assay for Tumor Protein P53 (TP53) using HepaRG (AID 2283537; active means hit-call score of the fitted dose curve at least 0.9, where 1 is the maximum; inactive means score below 0.9); settings: mRNA level, 48 h; actives raise or lower the signal
Summary of the method: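 Differentiated HepaRG cells in serum-free induction medium exposed 48 h in duplicate to 8 half-log concentrations, top 100 uM, 0.5% DMSO. TP53 mRNA by TaqMan qRT-PCR (Fluidigm), normalized to ACTB, GAPDH, POLR2A; fitted bidirectionally versus DMSO.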

[5] = read-out: UDP glucuronosyltransferase (UGT1A1), UGT1A1 (gene 54658); test: LTEA_HepaRG_UGT1A1: Life Technologies and Expression Analysis (LTEA) Assay for UDP glucuronosyltransferase (UGT1A1) using HepaRG (AID 2283538; active means hit-call score of the fitted dose curve at least 0.9, where 1 is the maximum; inactive means score below 0.9); settings: mRNA level, 48 h; actives raise or lower the signal
Summary of the method: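 UGT1A1 transcript level, measured by qRT-PCR with three housekeeping genes for normalization, after 48 h treatment of human HepaRG cells (0.5% DMSO, duplicates, up to 100 uM, half-log steps, 8 points). Curves fit both directions against DMSO baseline.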

[6] = read-out: UDP glucuronosyltransferase (UGT1A6), UGT1A6 (gene 54578); test: LTEA_HepaRG_UGT1A6: Life Technologies and Expression Analysis (LTEA) Assay for UDP glucuronosyltransferase (UGT1A6) using HepaRG (AID 2283539; active means hit-call score of the fitted dose curve at least 0.9, where 1 is the maximum; inactive means score below 0.9); settings: mRNA level, 48 h; actives raise or lower the signal
Summary of the method: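 qRT-PCR readout of UGT1A6 mRNA (normalized to ACTB/GAPDH/POLR2A) in differentiated HepaRG cells after 48 h chemical exposure; 8 concentrations, top 100 uM, half-log steps, 0.5% DMSO. Bidirectional curve fit relative to DMSO baseline.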

[7] = read-out: X-box binding protein 1 (XBP1), XBP1 (gene 7494); test: LTEA_HepaRG_XBP1: Life Technologies and Expression Analysis (LTEA) Assay for X-box binding protein 1 (XBP1) using HepaRG (AID 2283540; active means hit-call score of the fitted dose curve at least 0.9, where 1 is the maximum; inactive means score below 0.9); settings: mRNA level, 48 h; actives raise or lower the signal
Summary of the method: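 HepaRG, 48 h exposure, 8-pt half-log CRC top 100 uM, 0.5% DMSO vehicle, duplicates. Readout: TaqMan qRT-PCR of XBP1 mRNA, housekeeping-normalised (ACTB/GAPDH/POLR2A); bidirectional fit vs DMSO baseline.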

[8] = LTEA_HepaRG_LDH_cytotoxicity: Cytotoxicity Assessment in the Life Technologies and Expression Analysis (LTEA) Assay (AID 2283563)
Summary of the method: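 HepaRG (human liver line), 48 h exposure, 8-pt half-log series from 100 uM, 0.5% DMSO vehicle, duplicates. Read-out: LDH in spent medium. Positive-direction fit vs DMSO baseline.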

[9] = Tanguay_ZF_120hpf_MORT_legacy: (Legacy) Oregon State University Tanguay Lab 120 Hour Post-fertilization zebrafish Assay for Mortality (AID 2283633)
Summary of the method: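 Brightfield scoring of embryo death (binary) at 24 and 120 hpf; static exposure 6–120 hpf, 28C, sealed and foil-covered. Pronase-dechorionated 5D wild-type larvae, single embryo per well. DMSO 0.64% v/v; trimethyltin chloride 5uM positive control.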

[10] = Tanguay_ZF_120hpf_YSE_legacy: (Legacy) Oregon State University Tanguay Lab 120 Hour Post-fertilization zebrafish Assay for Yolk Sac Edema (AID 2283634)
Summary of the method: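 Binary brightfield scoring of yolk sac edema at 120 hpf; DMSO baseline, gain-of-signal fitting. Dechorionated 5D larvae, one per well, static exposure 6–120 hpf, 28C, 0.64% DMSO. Dead embryos not scored.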

[11] = Tanguay_ZF_120hpf_AXIS_legacy: (Legacy) Oregon State University Tanguay Lab 120 Hour Post-fertilization zebrafish Assay for Body Axis Malformation (AID 2283635)
Summary of the method: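 Embryos: 5D wild-type, pronase-dechorionated 4 hpf; static exposure 6–120 hpf, 28C, sealed, dark, 1 embryo/well, 0.64% DMSO. 120 hpf axis malformation scored present/absent; dead embryos excluded. Analysed as gain of signal vs DMSO.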

[12] = Tanguay_ZF_120hpf_EYE_legacy: (Legacy) Oregon State University Tanguay Lab 120 Hour Post-fertilization zebrafish Assay for Eye Malformation (AID 2283636);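 further: binary presence or absence of eye malformation scored by brightfield in 120 hpf larvae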
Summary of the method: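 Static waterborne exposure of dechorionated zebrafish embryos (strain Tropical 5D), 6 to 120 hpf, sealed plates at 28C, 0.64% DMSO vehicle. Eye malformation is scored as a binary endpoint, with gain of signal analysed relative to DMSO.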

[13] = Tanguay_ZF_120hpf_SNOU_legacy: (Legacy) Oregon State University Tanguay Lab 120 Hour Post-fertilization zebrafish Assay for Snout Malformation (AID 2283637)
Summary of the method: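 Dechorionated zebrafish, individually housed from 6 hpf in covered, sealed wells at 28C with 0.64% DMSO vehicle, were examined at 120 hpf for snout malformation. Responses were binary and analysed positive-direction relative to DMSO.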

[14] = Tanguay_ZF_120hpf_JAW_legacy: (Legacy) Oregon State University Tanguay Lab 120 Hour Post-fertilization zebrafish Assay for Jaw Malformation (AID 2283638)
Summary of the method: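 Binary jaw-malformation calls at 120 hpf by brightfield imaging; DMSO (0.64% v/v) = baseline. Embryos: 5D wild-type, pronase-dechorionated, one per well from 6 hpf, static exposure, 28C, sealed, dark.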

[15] = Tanguay_ZF_120hpf_OTIC_legacy: (Legacy) Oregon State University Tanguay Lab 120 Hour Post-fertilization zebrafish Assay for Otic Vesicle Malformation (AID 2283639)
Summary of the method: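 Binary scoring of otic vesicle defects at 120 hpf in zebrafish (Tropical 5D) held under static exposure at 28C, sealed and shaded, with final DMSO 0.64%. Embryos dying by 24 or 120 hpf excluded; fitted positively against DMSO.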

[16] = Tanguay_ZF_120hpf_PE_legacy: (Legacy) Oregon State University Tanguay Lab 120 Hour Post-fertilization zebrafish Assay for Pericardial Edema (AID 2283640)
Summary of the method: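 Static waterborne exposure, 5D wild-type embryos, 28C, to 120 hpf; final DMSO 0.64% (vol/vol). Binary PE call at 120 hpf by brightfield; fitted upward vs DMSO baseline. 5uM trimethyltin chloride as positive control.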

[17] = Tanguay_ZF_120hpf_BRAI_legacy: (Legacy) Oregon State University Tanguay Lab 120 Hour Post-fertilization zebrafish Assay for Brain Malformation (AID 2283641)
Summary of the method: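 Read-out: binary brain morphology call at 120 hpf (brightfield), fitted in gain-of-signal direction vs DMSO. Wild-type Tropical 5D embryos, static exposure, 28C, 0.64% DMSO final; 5uM trimethyltin chloride as positive control.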

[18] = Tanguay_ZF_120hpf_SOMI_legacy: (Legacy) Oregon State University Tanguay Lab 120 Hour Post-fertilization zebrafish Assay for Somite Malformation (AID 2283647)
Summary of the method: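 Binary brightfield scoring of somite defects at 120 hpf in 5D wild-type larvae; one dechorionated embryo per well, static exposure from 6 hpf, 28C, sealed and dark. Final DMSO 0.64%; trimethyltin chloride 5uM positive control.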

[19] = Tanguay_ZF_120hpf_PFIN_legacy: (Legacy) Oregon State University Tanguay Lab 120 Hour Post-fertilization zebrafish Assay for Pectoral Fin Malformation (AID 2283648);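 further: each larva judged yes or no for fin defect by brightfield with dead larvae skipped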
Summary of the method: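 Scoring of pectoral fin malformation was binary, made at 120 hpf on larvae exposed statically from 6 hpf after enzymatic chorion removal. Activity was fitted upward relative to DMSO controls at 0.64% (vol/vol).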

[20] = Tanguay_ZF_120hpf_CFIN_legacy: (Legacy) Oregon State University Tanguay Lab 120 Hour Post-fertilization zebrafish Assay for Caudal Fin Malformation (AID 2283649)
Summary of the method: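 Dechorionated 5D wild-type zebrafish, static exposure 6–120 hpf, 28C, sealed and dark, 0.64% v/v DMSO final. Binary fin-malformation call at 120 hpf, brightfield; gain of signal vs DMSO baseline.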

Measured: outcome

Sequence of Cellular tumor antigen p53 (Homo sapiens) (P04637 whole entry, looked up): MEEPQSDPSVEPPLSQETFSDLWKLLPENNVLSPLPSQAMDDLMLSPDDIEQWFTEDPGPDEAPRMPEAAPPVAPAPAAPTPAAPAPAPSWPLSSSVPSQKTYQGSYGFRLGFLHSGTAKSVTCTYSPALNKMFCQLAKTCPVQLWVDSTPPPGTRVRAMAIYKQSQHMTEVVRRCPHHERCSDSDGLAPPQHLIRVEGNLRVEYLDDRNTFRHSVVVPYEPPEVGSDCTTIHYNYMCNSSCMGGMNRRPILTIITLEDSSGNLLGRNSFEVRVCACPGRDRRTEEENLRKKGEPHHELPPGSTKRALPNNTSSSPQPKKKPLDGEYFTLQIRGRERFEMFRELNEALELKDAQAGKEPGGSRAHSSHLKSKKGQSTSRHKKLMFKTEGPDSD

N#CCCCCC#N
inactive: [1] | [2] | [3] | [4] | [5] | [6] | [7] | [8] | [9] | [10] | [11] | [12] | [13] | [14] | [15] | [16] | [17] | [18] | [19] | [20]

O=C(CCl)c1ccccc1
inactive: [1] | [2] | [3] | [4] | [5] | [6] | [7] | [8] | [9] | [10] | [11] | [12] | [13] | [14] | [15] | [16] | [17] | [18] | [19] | [20]
